Compounds without any hit were thinned out: in the full panel of roughly 79,000, 15% have a hit. Cut-off read from the data, not from the text of the source: active = growth inhibition above about 70%; inactive = the rest.
Legend:
[1] = NCI Yeast Anticancer Drug Screen. Data for the rad50 strain (AID 155);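 note: 0% = growth of vehicle-only cultures of the same strain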; settings: S. cerevisiae rad50 strain growth inhibition; at 50.0 µM; active compounds read high
Summary of the method: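 Relative growth inhibition (compound vs vehicle) was measured in yeast with a defined repair-gene alteration.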

[2] = NCI Yeast Anticancer Drug Screen. Data for the mec2-1 strain (AID 157); settings: S. cerevisiae mec2-1 strain, at 50.0 µM, active compounds read high
Summary of the method: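 mec2-1 yeast strain, carrying an alteration in DNA damage repair or cell cycle control, was exposed to compounds; growth inhibition was measured relative to vehicle-treated controls.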

[3] = NCI Yeast Anticancer Drug Screen. Data for the sgs1 mgt1 strain (AID 161);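 note: 0% = growth of cultures given vehicle only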; settings: S. cerevisiae sgs1 mgt1 strain, at 50.0 µM, active compounds read high
Summary of the method: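 Percent growth inhibition was derived by comparing compound-exposed mutant yeast with vehicle-exposed cultures. The strain carries alterations in DNA damage repair.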

[4] = NCI Yeast Anticancer Drug Screen. Data for the cln2 rad14 strain (AID 165);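 note: 0% = growth equal to vehicle treated cultures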; settings: S. cerevisiae cln2 rad14 strain, at 50.0 µM, active compounds read high
Summary of the method: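 Yeast carrying cln2 and rad14 alterations (cell cycle control and DNA damage repair) were exposed to compounds. Growth inhibition was measured against vehicle-treated controls.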

[5] = NCI Yeast Anticancer Drug Screen. Data for the bub3 strain (AID 167); settings: S. cerevisiae bub3 mutant strain, at 50.0 µM, active compounds read high
Summary of the method: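 Screening used yeast with an engineered genetic alteration affecting cell cycle control. Compound-exposed cultures were compared with vehicle cultures, and reduced growth was taken as inhibition.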

[6] = NCI Yeast Anticancer Drug Screen. Data for the mlh1 rad18 strain (AID 175); settings: S. cerevisiae mlh1 rad18 strain growth inhibition; at 50.0 µM; active compounds read high
Summary of the method: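 Growth inhibition of the yeast strain was measured after compound exposure and expressed relative to vehicle-treated controls. The strain carries defined defects in DNA damage repair.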

Measured: growth inhibition

O=[N+]([O-])c1ccc(Nc2ccc(Cl)cc2)c2nonc12
inactive: [1] -24.7% | [2] -7.9% | [3] 25.7% | [4] 18.4% | [5] 8.85% | [6] 23.4%

O=C(Nc1ccc([N+](=O)[O-])cc1)OCc1ccccc1
inactive: [1] -14.1% | [2] -0.05% | [3] -9.35% | [4] 0.7% | [5] 1.7% | [6] -16%

CN/C=C(/c1ccc(OC)cc1)C(O)c1ccc(OC)c(OC)c1 (stereo not given)
inactive: [1] -17.9% | [2] -16.2% | [3] -38% | [4] 2.75% | [5] -10.8% | [6] -20.4%

O=c1c2ccccc2[nH]c2c(O)ccc(O)c12
inactive: [1] 18.3% | [2] -1.65% | [3] 6.55% | [4] 7.65% | [5] -1.55% | [6] 12.7%

NC(=O)N/N=C/c1ccc([N+](=O)[O-])s1
inactive: [1] -29.6% | [2] -0.8% | [3] 1.8% | [4] -39% | [5] -6.9% | [6] -8.5%

O=C(Cc1ccccc1)NN1C(=O)/C(=C\c2ccc(O)cc2)SC1=Nc1ccccc1
inactive: [1] 5.5% | [2] -1.05% | [3] 28.9% | [4] 4.4% | [5] -9.75% | [6] 19.9%

COC(=O)c1cc(C)ccc1/C=C1\Cc2c(C)cc(C)cc2C1=O
inactive: [1] -12.2% | [2] -25.8% | [3] -6.85% | [4] -30.6% | [5] -46.1% | [6] -39.6%

CCCCCCCCCCCCCCCc1cc(OC)ccc1S(=O)(=O)O
inactive: [1] 22.6% | [2] 5.8% | [3] 15.9% | [4] 30.9% | [5] 3.1% | [6] 15.6%

N#CC1(OC2OC(CO)C(O)C(O)C2O)C=CCC1 (stereo not given)
inactive: [1] 8.1% | [2] -33% | [3] 4.45% | [4] -7.45% | [5] -12.9% | [6] -3.05%

O=C(CC1=NC2NN(c3ccccc3)C(=O)C2=C1CC(=O)c1ccc(F)cc1)c1ccc(F)cc1 (stereo not given)
inactive: [1] 40.2% | [2] 20.6% | [3] 23.2% | [4] 13.1% | [5] 5.65% | [6] 38.9%

O=c1cc(C=Nc2cccc(Br)c2)[nH]c(=S)[nH]1
inactive: [1] -4.4% | [2] -17.4% | [3] -15.4% | [4] -24.8% | [5] -10.1% | [6] -10%

COC(=O)NCCCCl
inactive: [1] 5.25% | [2] -10.7% | [3] 3.5% | [4] -14.2% | [5] -0.3% | [6] 3.15%

Nc1ncnc2c1ncn2C1OC(CSCc2ccc(Cl)cc2)C(O)C1O (stereo not given)
inactive: [1] 26.6% | [2] 10.8% | [3] 15.4% | [4] 10.6% | [5] 58.7% | [6] 22.2%

Cc1cccc(N=NC2Sc3nc4ccccc4n3C2=O)c1 (stereo not given)
inactive: [1] -16.9% | [2] -19.4% | [3] -20.1% | [4] -9.25% | [5] 2.25% | [6] 2.9%

N=C(N)/N=C(/C=C/c1ccccc1)CC1OC(=O)c2ccccc21 (stereo not given)
inactive: [1] -6.95% | [2] -10.7% | [3] -22.6% | [4] -2.85% | [5] -28.8% | [6] -24.3%

NC(=O)NC(NC(=O)NC(NC(N)=O)c1ccco1)c1ccco1 (stereo not given)
inactive: [1] 11.3% | [2] 15.4% | [3] 10.7% | [4] 6.1% | [5] 2.05% | [6] 15.3%

CCCC(CNC(C)=O)(c1ccccc1)C1CCCCC1 (stereo not given)
inactive: [1] -10.7% | [2] 6.9% | [3] 3.15% | [4] 27.9% | [5] 11.2% | [6] 16.1%

CC(=O)Nc1cccc(OCOc2ccc([N+](=O)[O-])cc2)c1
inactive: [1] -4.65% | [2] 20.3% | [3] 30.4% | [4] -2.6% | [5] 22.6% | [6] 40.8%

COC(=O)c1ccccc1-c1ccccc1C(=O)OC
inactive: [1] 7.75% | [2] 18.1% | [3] 10.8% | [4] 25.8% | [5] 15.4% | [6] 13.7%

CCc1cccc(C(C)CC)c1NC(=O)CC1C(=O)Nc2ccccc2S1=O (stereo not given)
inactive: [1] 15.2% | [2] 0.65% | [3] 7.2% | [4] 18.1% | [5] 32.5% | [6] 15.2%

Source: PubChem BioAssay (NCI)
